Out of some 65,000 compounds screened, about 450 (0.69%) were called active. This excerpt belongs to a sample that is enriched for actives. Unmarked numbers belong to inactive results.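 Rule for the calls: active = HER2 level under 5% of the carrier-only control; inconclusive = no clear call, values can overlap the other calls; inactive = the rest.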
These compounds were tested against Receptor tyrosine-protein kinase erbB-2 (Homo sapiens) (UniProt P04626) (assay: reducers of endogenous HER2 protein levels – SKBR-3 cells, AlphaScreen, 66K library, primary screen (AID 645;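 note: 100% = DMSO carrier and 0% = 500 nM PU-H71 HSP90 inhibitor; lower value means stronger loss of Her2 protein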)). Conditions: SKBR-3 HER2 protein level, 18-24 h, at 10 µM, stronger effect = lower value.
Sequence of Receptor tyrosine-protein kinase erbB-2 (Homo sapiens) (P04626 whole entry, looked up): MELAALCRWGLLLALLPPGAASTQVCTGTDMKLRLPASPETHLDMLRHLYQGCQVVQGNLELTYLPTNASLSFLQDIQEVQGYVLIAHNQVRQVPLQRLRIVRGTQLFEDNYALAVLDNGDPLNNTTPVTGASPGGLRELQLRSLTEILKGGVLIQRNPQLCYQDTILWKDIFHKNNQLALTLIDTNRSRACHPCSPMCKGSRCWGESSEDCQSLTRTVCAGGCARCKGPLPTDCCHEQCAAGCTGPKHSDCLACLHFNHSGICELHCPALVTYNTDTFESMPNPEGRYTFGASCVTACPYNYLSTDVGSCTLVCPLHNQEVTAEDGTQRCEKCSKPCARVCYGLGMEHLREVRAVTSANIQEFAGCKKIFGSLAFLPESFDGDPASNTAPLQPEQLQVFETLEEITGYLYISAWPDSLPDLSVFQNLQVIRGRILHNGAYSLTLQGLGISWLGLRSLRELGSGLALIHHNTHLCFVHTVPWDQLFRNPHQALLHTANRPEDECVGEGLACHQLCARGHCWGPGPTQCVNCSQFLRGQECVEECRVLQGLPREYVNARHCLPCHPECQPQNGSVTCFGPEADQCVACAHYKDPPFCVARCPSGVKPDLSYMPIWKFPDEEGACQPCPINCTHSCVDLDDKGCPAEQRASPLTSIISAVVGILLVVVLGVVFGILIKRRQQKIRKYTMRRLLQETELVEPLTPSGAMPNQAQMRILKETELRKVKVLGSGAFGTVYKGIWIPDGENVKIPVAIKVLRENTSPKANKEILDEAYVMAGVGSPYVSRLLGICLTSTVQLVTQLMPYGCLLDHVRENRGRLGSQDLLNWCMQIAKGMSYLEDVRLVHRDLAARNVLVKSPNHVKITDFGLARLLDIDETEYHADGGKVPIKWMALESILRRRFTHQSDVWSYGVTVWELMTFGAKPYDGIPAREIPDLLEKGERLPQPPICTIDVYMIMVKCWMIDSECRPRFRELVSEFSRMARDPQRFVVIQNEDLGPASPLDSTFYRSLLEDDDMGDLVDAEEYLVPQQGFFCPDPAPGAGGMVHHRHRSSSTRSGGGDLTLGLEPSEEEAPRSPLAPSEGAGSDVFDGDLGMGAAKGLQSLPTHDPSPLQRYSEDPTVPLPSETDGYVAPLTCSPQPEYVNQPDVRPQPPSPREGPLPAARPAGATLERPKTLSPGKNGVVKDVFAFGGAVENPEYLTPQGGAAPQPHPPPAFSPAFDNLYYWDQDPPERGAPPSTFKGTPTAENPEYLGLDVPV

**Q.** With COc1cc(C2C(C(=O)Nc3ccccc3OC)=C(C)Nc3ncnn32)ccc1O (centres undefined) as the compound, how does the HER2 level % of control read?
**A.** 106%

**Q.** How did the HER2 level % of control turn out when CCOC(=O)c1c(NC(=O)CCC(=O)NCc2ccco2)sc2c1CCCC2 was run?
**A.** 104%

**Q.** For COc1ccc(-c2cc3n(n2)CCc2nc4ccccc4n2-3)cc1, which HER2 level % of control is on record?
**A.** 74.2%

**Q.** For Cc1nc2cc(S(=O)(=O)C(F)(F)F)ccc2s1, which HER2 level % of control is on record?
**A.** -17.7% (active)

**Q.** With CCCCCCC(=O)N(O)C1CC(=O)N(c2ccccc2)C1=O (centres undefined) as the compound, how does the HER2 level % of control read?
**A.** 81.1%

**Q.** Which HER2 level % of control does the source give for O=C1c2ccccc2C(=O)N1CCc1nn[nH]n1 here?
**A.** 90.3%

**Q.** For N#Cc1ccc(CSc2nnc(-c3ccccn3)n2-c2ccc(Cl)cc2)cc1, which HER2 level % of control is on record?
**A.** 41.4%

**Q.** S=C1SCN(CCN2CCOCC2)CN1Cc1ccccc1 was tested. Which HER2 level % of control did it give?
**A.** 3.88% (active)

**Q.** Which HER2 level % of control does the source give for COc1nc(OC)nc(N(C)CCO)n1 here?
**A.** 97.4%

**Q.** Which HER2 level % of control does the source give for COCCCNC(=O)CCc1nc2cccnc2n1Cc1ccc(OC)cc1 here?
**A.** 96.5%

**Q.** For N#CC1=C(SCc2ccccc2)NC(=O)C(C#N)C12CCCC2 (centres undefined), which HER2 level % of control is on record?
**A.** 88.2%

**Q.** Which HER2 level % of control does the source give for COc1ccc(-c2n[nH]c(C)c2-c2ccc(OC)c(OC)c2)c(O)c1 here?
**A.** 82.6%

**Q.** For CCCCn1c(SCC(=O)NCC2CCCO2)nc2ccc(N3CCOCC3)cc2c1=O (centres undefined), which HER2 level % of control is on record?
**A.** 92.5%

**Q.** For COc1cc(C2C(C(=O)c3ccc(C)o3)=C(O)C(=O)N2Cc2cccnc2)ccc1O (centres undefined), which HER2 level % of control is on record?
**A.** 154%

**Q.** For CCOC(=O)Cc1csc(NC(=O)C(C)(C)C)n1, which HER2 level % of control is on record?
**A.** 135%

**Q.** For COc1ccc(C(c2nnnn2C2CCCCC2)N2CCN(c3ccccc3F)CC2)cc1 (centres undefined), which HER2 level % of control is on record?
**A.** 80.7%

**Q.** How did the HER2 level % of control turn out when CC(=O)NC1=NC(=O)CS1 was run?
**A.** 76.7%

**Q.** How did the HER2 level % of control turn out when O=c1[nH]c(CSc2ncc(-c3ccc(F)cc3)n2Cc2ccco2)nc2ccccc12 was run?
**A.** -21.8% (active)

**Q.** Which HER2 level % of control does the source give for CCOP1(=O)C=C(C(C)(C)C)OC1c1ccc(F)cc1 (centres undefined) here?
**A.** -28.1% (active)

**Q.** For O=S(=O)(Nc1ccccc1N1CCOCC1)c1ccc(Cl)s1, which HER2 level % of control is on record?
**A.** 95.5%

**Q.** COc1cccc(C(=O)Nc2c3c(nn2-c2cccc(C)c2C)CS(=O)(=O)C3)c1OC was tested. Which HER2 level % of control did it give?
**A.** 119%

**Q.** How did the HER2 level % of control turn out when COc1cc(NS(=O)(=O)c2ccc(NC(C)=O)cc2)cc(OC)c1 was run?
**A.** 90.4%

**Q.** Which HER2 level % of control does the source give for CC(=O)c1c(C)n(-c2ccc(N(C)C)cc2)c2ccc(OCC(N)=O)cc12 here?
**A.** 64.8%

**Q.** For CC(C)C[C@H](NC(=O)[C@@H]1O[C@H]1C(=O)O)C(=O)NCCCCN=C(N)N, which HER2 level % of control is on record?
**A.** 100%

Source: PubChem BioAssay AID645 (SRMLSC, 2007)
